# From PubChem BioAssay
# Results filed as inconclusive are left out. The source made the active and inactive calls. Cut-off read from the data, not from the text of the source, unless noted: active = inhibition above about 80%; inactive = the rest. Peptide text beside a SMILES is read from it.
# Key:
# [1] = galactose survival enhancers in mitochondrial complex I cybrids – cell-based, galactose medium, ATP luminescence, primary screen (AID 1645843;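 active = z-score of at least 1.8 in each of two replicates, scored against plate mean and spread of sample wells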;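 note: positive z means more ATP and so rescue of galactose-driven cybrid death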); conditions: complex I mutant cybrid cells, 72 h, stronger effect = higher value
# [2] = biological target: ATP-dependent translocase ABCB1 (Homo sapiens) (UniProt P08183); assay: P-glycoprotein substrate transport blockade – cell-based (AID 377; in the data active = fluorescence slope change above about 50%); conditions: MDR1-expressing cells, fluorescent substrate accumulation slope; stronger effect = higher value; concentration not given here
# ATP-dependent translocase ABCB1 (Homo sapiens), sequence (P08183 whole entry, looked up): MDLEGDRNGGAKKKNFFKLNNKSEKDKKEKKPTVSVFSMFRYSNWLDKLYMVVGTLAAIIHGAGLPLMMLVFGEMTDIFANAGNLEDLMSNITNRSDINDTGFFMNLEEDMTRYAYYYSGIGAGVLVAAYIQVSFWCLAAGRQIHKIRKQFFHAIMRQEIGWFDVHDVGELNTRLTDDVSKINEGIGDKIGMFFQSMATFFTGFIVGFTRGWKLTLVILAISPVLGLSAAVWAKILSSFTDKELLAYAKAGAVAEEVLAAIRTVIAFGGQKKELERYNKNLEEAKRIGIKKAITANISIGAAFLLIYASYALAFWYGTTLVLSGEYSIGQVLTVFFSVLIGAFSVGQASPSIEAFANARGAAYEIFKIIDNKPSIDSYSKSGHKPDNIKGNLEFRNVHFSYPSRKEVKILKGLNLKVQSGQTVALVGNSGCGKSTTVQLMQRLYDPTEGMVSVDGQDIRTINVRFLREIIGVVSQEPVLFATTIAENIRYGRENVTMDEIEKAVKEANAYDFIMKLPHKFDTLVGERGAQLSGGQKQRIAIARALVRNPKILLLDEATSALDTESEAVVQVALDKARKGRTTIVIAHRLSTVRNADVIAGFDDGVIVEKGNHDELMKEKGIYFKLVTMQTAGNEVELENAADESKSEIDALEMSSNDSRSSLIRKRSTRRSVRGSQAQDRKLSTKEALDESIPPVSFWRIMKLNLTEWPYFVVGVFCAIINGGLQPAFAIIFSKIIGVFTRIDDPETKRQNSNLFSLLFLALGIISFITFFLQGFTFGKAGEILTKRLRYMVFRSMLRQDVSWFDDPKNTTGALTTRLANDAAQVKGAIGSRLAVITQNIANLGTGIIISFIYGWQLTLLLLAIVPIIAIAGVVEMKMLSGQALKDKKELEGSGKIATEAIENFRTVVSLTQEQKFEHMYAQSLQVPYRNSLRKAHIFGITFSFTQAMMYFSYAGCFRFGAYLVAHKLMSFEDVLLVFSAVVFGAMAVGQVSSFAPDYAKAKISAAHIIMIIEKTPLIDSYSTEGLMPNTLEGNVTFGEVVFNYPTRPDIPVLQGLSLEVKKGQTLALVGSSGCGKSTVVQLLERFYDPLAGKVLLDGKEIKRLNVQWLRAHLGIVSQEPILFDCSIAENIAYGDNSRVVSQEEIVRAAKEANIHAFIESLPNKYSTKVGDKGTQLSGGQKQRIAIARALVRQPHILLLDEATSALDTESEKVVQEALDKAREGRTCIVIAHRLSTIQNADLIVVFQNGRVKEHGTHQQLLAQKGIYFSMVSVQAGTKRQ
# [3] = compounds altering viability of human ES cells (AID 493140; call rule not given here;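 note: cells exposed to compounds for four days before counting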); conditions: human embryonic stem cell survival screen; stronger effect = higher value
# [4] = growth inhibition, single agents and combos, CRL2098, cell-based, BGB or cisplatin IC20 combos, synergistic combos for chromothripsis tumors (AID 1671454); conditions: CRL2098 osteosarcoma cells, drug combinations, stronger effect = higher value;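 note: cells exposed for 96 h before readout; 0% = vehicle DMSO and 100% = killing by high DMSO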
# [5] = growth inhibition, single agents and combos, HD-MB03, cell-based, BGB or cisplatin IC20 combos, synergistic combos for chromothripsis tumors (AID 1671455; in the data active = inhibition above about 83%;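 note: 0% = vehicle DMSO and 100% = high DMSO as cytotoxic control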); conditions: HD-MB03 medulloblastoma cells, stronger effect = higher value
# [6] = growth inhibition, single agents and combos, UWB1.289, cell-based, BGB or cisplatin combos, synergistic combos for chromothripsis tumors (AID 1671456); conditions: UWB1.289 ovarian carcinoma cells, stronger effect = higher value;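 note: cells exposed to compound for four days; 0% = vehicle DMSO and 100% = killing by high DMSO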
# [7] = growth inhibition, single agents and combos, LFS_MB_2R, cell-based, cisplatin combos, synergistic combos for chromothripsis tumors (AID 1671457); conditions: LFS_MB_2R medulloblastoma cells, stronger effect = higher value;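 note: cells exposed to compound for four days before readout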
# [8] = UWB1.289_BRCA1 ovarian cancer growth, cell-based, BGB or cisplatin combinations (AID 1671459); conditions: UWB1.289 BRCA1 ovarian carcinoma, drug combinations, stronger effect = higher value
# [9] = drug combination toxicity in non-malignant astrocytes – cell-based, BGB or cisplatin IC20 combos, cytotoxicity control for chromothriptic childhood tumor combination screen (AID 1671460); conditions: Human astrocytes, viability inhibition, drug combinations, at 0.5 µM, stronger effect = higher value;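 note: cells exposed to compounds for 96 hours before viability readout; 0% = vehicle and 100% = killing control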
# [10] = blockers of biotin-polyQ monomer incorporation into aggregates – biochemical, solid-phase synthetic aggregates, QA3 (AID 1585; call rule not given here); conditions: polyQ aggregate elongation; EC50: measured here: elongation inhibition potency; inhibition: at 100 µM, stronger effect = higher value
# [11] = blockers of cytochrome c efflux from mitochondria – biochemical, purified mitochondria (AID 1603); conditions: stronger effect = lower value;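 note: mouse liver mitochondria challenged with calcium chloride; signal normalized to the plate average as 100%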
# [12] = polyglutamine aggregate formation blockers (AID 1604); conditions: polyglutamine-induced protein aggregation inhibition assay; stronger effect = higher value; tested at 2.5 µM
# [13] = glutamate transport activators, MN-1 cells, MN-1 cell line (AID 1612); conditions: MN-1 motor neuron cells, stronger effect = higher value;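 note: tested at 1 µM final; 0% = mean of DMSO vehicle wells on each plate; positive means more glutamate uptake than control and negative means less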
# [14] = GFP-Q80 aggregate reduction, neuronal-like cells, cell-based, NGF-treated PC12, GFPQ80 (AID 1614); conditions: PC12 NGF-treated GFP-polyQ80 inclusion reduction;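 note: lower means fewer inclusions and 0 means no inclusions at all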
# [15] = 75Q-TubH aggregate inhibition, S. cerevisiae, yeast (AID 1616); conditions: S. cerevisiae 75Q-TubH polyglutamine aggregation suppression; stronger effect = higher value
# [16] = rescue of PC12 cells from polyQ htt toxicity – LDH release (AID 1610); conditions: PC12 mutant huntingtin toxicity, final LDH at 4 uM, stronger effect = lower value
# [17] = P. berghei load reduction in hepatocytes – cell-based, HepG2, luciferase luminescence, HepG2 viability, primary screen (AID 624349; in the data active = parasite load remaining mostly below about 12%, no sharp cut-off; inactive = mostly above about 10%;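 note: 100% = mean of DMSO negative control wells on the same plate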); conditions: P. berghei liver stage in HepG2, luciferase luminescence, concentration not given here; parasite load remaining: stronger effect = lower value; viability: measured here: HepG2 viability without parasites
smiles,measurement,setting,value
COc1cccc(-c2cc3c(n(Cc4ccccn4)c2=O)CCN(C(=O)c2csc(C)n2)C3)c1,z-score,[1],-0.495 (inactive)
COc1ccccc1C(=O)N1CCN2C(=O)[C@H](CCCCN)NC(=O)[C@H]2C1,z-score,[1],-0.735 (inactive)
NCCCC[C@@H]1NC(=O)[C@@H]2C[C@H](NC(=O)c3sccc3Cl)CN2C1=O,z-score,[1],-0.915 (inactive)
C[C@H]1NC(=O)NC1=O,fluorescence slope change,[2],1.4% (inactive)
same,survival,[3],3.67 (inactive)
CC1(C)S[C@@H]2[C@H](NC(=O)[C@H](C(=O)O)c3ccsc3)C(=O)N2[C@H]1C(=O)O,survival,[3],15.8 (inactive)
C=CC1=C(C)C2=CC3=NC(=C(CC(=O)O)C4=NC(=C(C)C4=C(O)O)C=c4[nH]c(c(C)c4CC)=CC1=N2)C(CCC(=O)O)C3C (stereo not drawn),inhibition,[4]; at 0.5 µM,-39.9% (inactive)
same,inhibition,"[4]; measured here: combination with BGB at IC20, at 0.5 µM",-14.4%
same,inhibition,"[4]; measured here: combination with cisplatin at IC20, at 0.5 µM",-71.5%
same,inhibition,[5]; at 0.5 µM,-9.12% (inactive)
same,inhibition,"[5]; measured here: combo with BGB at IC20, at 0.5 µM",-0.977%
same,inhibition,"[5]; measured here: combo with cisplatin at IC20, at 0.5 µM",-18.8%
same,inhibition,[6]; at 0.5 µM,-0.22% (inactive)
same,inhibition,"[6]; measured here: inhibition with BGB combination, at 0.05 µM",-17.7%
same,inhibition,"[6]; measured here: inhibition with cisplatin combination, at 0.05 µM",-4.64%
same,inhibition,[7]; at 0.5 µM,-20% (inactive)
same,inhibition,"[7]; measured here: combination with cisplatin, at 0.5 µM",-3.5%
same,inhibition,"[7]; measured here: combination with cisplatin, at 5 µM",-14.7%
same,inhibition,"[8]; BGB combination, concentration series, at 5 µM",12.6%
same,inhibition,[8]; at 0.5 µM,-3.06% (inactive)
same,inhibition,"[8]; cisplatin combination, concentration series, at 5 µM",10.4%
same,inhibition,[9],-8.5% (inactive)
same,inhibition,[9]; measured here: combo with BGB IC20,-9.9%
same,inhibition,[9]; measured here: combo with cisplatin IC20,-17.9%
O=c1c(O)cc2c(O)oc3c(=O)c(O)cc4c3c2c1CC=4O,EC50,[10],44 µM
same,inhibition,[10],82% (active)
same,cytochrome c release ratio,[11],1.61
same,inhibition of aggregation,[12],25.2%
same,glutamate uptake change,[13],-0.57%
same,inclusion score,[14],2
same,aggregation suppression score,[15],0.786
Nc1ncnc2c1ncn2C1OC(CO)[C@H](O)C1O (stereo partly drawn),cytochrome c release ratio,[11],1.64
same,inhibition of aggregation,[12],80.6%
same,glutamate uptake change,[13],3.91%
same,inclusion score,[14],2
same,aggregation suppression score,[15],1.96
NCCCCC(N)C(=O)NC(Cc1c[nH]c2ccccc12)C(=O)NC(CCCCN)C(=O)O (stereo not drawn) (H-Lys-Trp-Lys-OH; configuration not given here),cytochrome c release ratio,[11],0.99
same,inhibition of aggregation,[12],83.9%
same,glutamate uptake change,[13],46.5%
same,inclusion score,[14],2
same,aggregation suppression score,[15],1.18
C=C1C(=O)OC2C1CCC1(C)CCC=C(C)C21 (stereo not drawn),cytochrome c release ratio,[11],0.81
same,inhibition of aggregation,[12],-33.3%
same,normalised LDH release,[16],0.89
same,glutamate uptake change,[13],0.76%
same,aggregation suppression score,[15],0.322
CC1=CC(=O)CC(C)(C)C1(O)/C=C/C(C)=C\C(=O)O (stereo not drawn),parasite load remaining,[17],91.5% (inactive)
same,viability,[17],73.1%
